PubChem BioAssay

Legend:
[1] = biological target: Tumor necrosis factor receptor superfamily member 10B (Homo sapiens) (UniProt O14763); experiment: viability loss of caspase-8 NB7 cells with TRAIL – with/without TRAIL, luminescence panel, confirmation (AID 651596); details: NB7 neuroblastoma + caspase-8, TRAIL sensitization, NB7 Caspase-8, with TRAIL, mean of runs, at 10 µM, stronger effect = higher value
[2] = as above; details: NB7 neuroblastoma + caspase-8, without TRAIL, NB7 Caspase-8, without TRAIL, mean of runs, at 10 µM

Chain of Tumor necrosis factor receptor superfamily member 10B (Homo sapiens) (O14763 whole entry, looked up): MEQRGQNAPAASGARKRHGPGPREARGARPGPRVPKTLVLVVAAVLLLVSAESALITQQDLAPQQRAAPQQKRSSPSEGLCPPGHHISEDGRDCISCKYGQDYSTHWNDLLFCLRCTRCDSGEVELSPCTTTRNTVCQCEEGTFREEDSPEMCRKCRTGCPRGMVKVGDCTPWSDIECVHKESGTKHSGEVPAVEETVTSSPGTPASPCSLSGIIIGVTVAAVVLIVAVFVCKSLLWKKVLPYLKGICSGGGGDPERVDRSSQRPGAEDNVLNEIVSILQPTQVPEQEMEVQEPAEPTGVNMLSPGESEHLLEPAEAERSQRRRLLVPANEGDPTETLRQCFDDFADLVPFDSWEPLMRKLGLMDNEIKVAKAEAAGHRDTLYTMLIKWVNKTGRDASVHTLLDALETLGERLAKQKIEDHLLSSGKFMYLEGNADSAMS

Row | SMILES | activity [1] | activity [2]
1 | O=C(Nc1ccc2c(c1)nc1n2CCSC1)c1ccco1 | 77.4% | 75.2%
2 | C/C(=N\NC(=O)c1cc(O)ccc1O)c1cccc(NC(=O)c2ccc(Cl)cc2)c1 | 40.8% | 24.6%
3 | COC(=O)Cn1c(=O)c(C(=O)CCl)c(N)n(Cc2ccccc2)c1=O | 93.6% | 94.7%
4 | CC(=O)c1sc(NC(=O)c2cc(=O)c3ccccc3o2)nc1C | 51.1% | 50.8%
5 | O=C(Nc1nc2c(s1)CCCC2)c1ccc(Br)o1 | 73.7% | 88.6%
6 | Cc1ccc(C(=O)N/N=C\c2ccccc2[N+](=O)[O-])cn1 | 47.5% | 43.6%
7 | C(=N\NC1=Nc2cccc3cccc1c23)/c1ccccn1 | 50.6% | 43%
8 | O=C(/C=C\Nc1ccccn1)c1ccccc1 | 55.4% | 53.2%
9 | COc1cc(/C=N/NC(=O)COc2ccc(C)cc2)ccc1OC(=O)c1cccs1 | 58.4% | 48.5%
10 | CC(C)(C)c1ccc(-c2cn(-c3ccc(Br)cc3)c3[n+]2CCCS3)cc1 | 71.9% | 55.1%
11 | O=C(NC1CC1)C1CCN(S(=O)(=O)c2ccc(Cl)c([N+](=O)[O-])c2)CC1 | 65.2% | 88.2%
12 | C=CCc1ccccc1OCC(=O)N/N=C/c1ccc(OC(C)=O)cc1OC(C)=O | -0.55% | 27.2%
13 | COc1ccc2c(=O)cc(-c3ccccc3)n(C)c2c1 | 56.4% | 60.1%
14 | CCOC(=O)c1ccc(N=c2sc(C(=O)OC)cc(=O)n2-c2ccc(C(=O)OCC)cc2)cc1 | 67.6% | 37.6%
15 | Nc1nc(Nc2ccccc2)nc2ccccc12 | 69.2% | 61.3%
16 | CCN1CCC(O)(/C=C/c2ccc(C(C)C)cc2)C(C(=O)/C=C/c2ccc(C(C)C)cc2)C1 (configuration not stated) | 87.8% | 82.8%
17 | O=C(/C=C/Nc1ccccc1F)c1ccc(Br)cc1 | 62.2% | 59.5%
18 | COc1ccc(OC)c2sc(N(CCN(C)C)C(=O)/C=C/c3cccs3)nc12 | 95.2% | 98.8%
19 | Cc1cccc(N2CCN(S(=O)(=O)c3ccc4c(c3)NC(=O)C(C)S4)CC2)c1C (configuration not stated) | -0.6% | -25.6%
20 | COc1ccc(/C(N)=N/OC(=O)CC2CCCCC2)cc1OC | 83.4% | 78.2%
21 | COc1ccc(CC(N)c2csc(NC(=O)c3cc(C(C)(C)C)nn3Cc3ccccc3)n2)cc1 (configuration not stated) | 52.9% | 90.5%
22 | CCC(=O)Nc1ccc(NC(=O)c2ccco2)cc1 | 35.1% | 41.4%
23 | O=C(Nc1ccccn1)c1onc2c1CCCC2 | 78.8% | 78.2%
24 | O=C(Nc1ccc2nc3ccccc3nc2c1)c1ccccc1 | 47% | 32.9%

Row | SMILES | activity [1] | activity [2]
25 | CC(C)c1ccc(/C=C/C(=O)Nc2nncs2)cc1 | 57.7% | 66.2%
26 | O=C(N/N=C/c1cc(O)ccc1[N+](=O)[O-])c1ccc2c(c1)OCCO2 | 91% | 87.7%
27 | COc1cccc2sc3ccc(C#CC4(O)CCCCC4)cc3c(=O)c12 | 46.1% | 45.8%
28 | CC(C)(C)NC(=O)C(c1ccncc1)n1c(-c2ccc(C(F)(F)F)cc2)nc2ccccc21 (configuration not stated) | 74.4% | 85.8%
29 | COc1ccccc1NC(=O)Nc1ccc2c(c1)nc(C)n2C | 77% | 73.8%
30 | O=C(Nc1nc(-c2ccccn2)cs1)C12CC3CC(CC(O)(C3)C1)C2 | 66.8% | 78.4%
31 | Cc1nc(NCC2CCCO2)nc2c1C(=O)CC(C)C2 (configuration not stated) | 33% | 40.6%
32 | COc1cc(C2Nc3ccccc3C(=O)N2c2ccc3c(c2)OCCO3)ccc1OCC(C)C (configuration not stated) | 64.9% | 63.5%
33 | COc1cccc(Nc2nc(N)nc(CCl)n2)c1 | 98.4% | 92%
34 | CC(C)c1nnc(NC(=O)c2c(O)c3cccc4c3n(c2=O)CCC4)s1 | 43.6% | 36.5%
35 | O=C1CCCCC(=O)[C@H](OC(=O)c2ccccc2)C[C@H](c2ccccc2)O1 | 2.17% | 2.2%
36 | O=C(N/N=C/c1ccccc1[N+](=O)[O-])c1ccc2c(c1)OCCO2 | 95.4% | 94.5%
37 | O=C(Nc1cccc(-c2ccc(N3CCCCC3)nn2)c1)C(F)(F)F | 95.2% | 95.2%
38 | Cc1noc(N)c1C(=O)Nc1ccc(C(C)(C)C)cc1 | 46.1% | 48.9%
39 | Cc1ccc2[nH]c(-c3ccccc3)cc(=O)c2c1 | 64.8% | 63%
40 | COc1ccc(/C=C/c2cc(-c3ccc(C)cc3)o[n+]2C)cc1 | 81.8% | 90.6%
41 | COc1cccc(CSc2nc3ccncc3[nH]2)c1 | 87.7% | 88.4%
42 | O=C(CCl)N(c1ccccc1)C1CCCCC1 | 99.4% | 99.8%
43 | O=c1[nH]c(Nc2nc3ccccc3o2)nc2c1CCCC2 | 79.8% | 57%
44 | Cc1cccc(NS(=O)(=O)c2ccc3c(c2)Cc2cc(S(=O)(=O)Nc4cccc(C)c4C)ccc2-3)c1C | 72.1% | 77.5%
45 | CCN(CC)S(=O)(=O)c1cc(NC(=O)Cn2ncc(Cl)c(Cl)c2=O)ccc1C | 99.5% | 99.6%
46 | CN(C)CCNC(=O)c1cc2c(s1)-c1ccc(Cl)cc1SC2 | 99% | 99.5%
47 | C(=N\Nc1nncc2ccccc12)/c1ccccc1 | 88.2% | 87.7%
48 | CCOc1cc(/C=N/N=C(/N)c2nonc2N)cc(Br)c1OCc1ccc(Cl)cc1 | 30.7% | 37.3%

Row | SMILES | activity [1] | activity [2]
49 | CC(C)n1c(/C=C/c2ccccc2)nc2ccccc21 | 63.2% | 69.3%
50 | O=S1(=O)N=C(Nc2nc3c(s2)CCCC3)c2ccccc21 | 75.7% | 81.4%
51 | CCCCNC(=O)c1ccc(Cn2c(=S)[nH]c3c([nH]c4ccc(OC)cc43)c2=O)cc1 | 76.7% | 63.2%
52 | CC(=O)Nc1ccc(NC(=O)CSc2nnc(NC(=O)c3ccccc3F)s2)cc1 | 69.5% | 63.9%
53 | O=C(CSc1nnc(NC(=O)c2ccc3c(c2)OCO3)s1)NCc1ccco1 | 85.4% | 83.7%
54 | COc1ccc(C(=O)Nc2ccccc2C(=O)Nc2cccnc2)cc1 | 58.9% | 55.5%
55 | N/C(=N\OC(=O)COc1ccc(Br)cc1Cl)c1ccccn1 | 38.2% | 47.5%
56 | COc1ccccc1N1CCN(c2ccc3ccccc3n2)CC1 | 38.5% | 24.1%
57 | N#CC1=C(N)N2C(=C(C#N)C1c1cccc(Br)c1)Nc1ccccc12 (configuration not stated) | 55.6% | 61.6%
58 | Cc1ccnc(NC(=O)c2ccc(OCC3CCCO3)cc2)c1 (configuration not stated) | 94.4% | 93.9%
59 | COC(=O)CSc1ncnc2c1sc1nc3c(cc12)COC(C)(C)C3 | 82.5% | 86.8%
60 | Cc1ccccc1C(=O)N1CCN(c2ccc(NC(=O)c3ccc([N+](=O)[O-])o3)cc2)CC1 | 86% | 99.5%
61 | O=C(/C=C/c1cccs1)N1CCc2ccccc21 | 59.8% | 55.5%
62 | CCOC(=O)c1c(CSC(=N)N)n(-c2ccc(C)cc2)c2cc(Br)c(OC(C)=O)cc12 | 90.7% | 81.3%
63 | O=c1c2sc(-c3ccccc3)cc2nc2n1CCC2 | 46.9% | 50%
64 | CC(C)(C)C(=O)Nc1ccc(-c2cn3ccsc3n2)cc1 | 95.7% | 95.8%
65 | Nc1nc(CCl)nc(N(c2ccccc2)c2ccccc2)n1 | 99.3% | 98.7%
66 | Cc1cccc(Cn2ncc(Cl)c(Cl)c2=O)c1 | 92.2% | 98.9%
67 | Cc1ccc(C(=O)Nc2ccc(C)c(S(=O)(=O)N(C)C)c2)s1 | 52.5% | 66.5%
68 | C=CCN(CC=C)c1cnn(-c2nc3ccccc3[nH]2)c(=O)c1Cl | 69.6% | 59.7%
69 | O=C(Nc1ccc(F)cc1)c1nc(S(=O)(=O)Cc2ccccc2)ncc1Cl | 57% | 94.9%
70 | Cc1cc(C(=O)COC(=O)c2n[nH]c3ccccc23)c(C)n1C | 62.2% | 55.9%
71 | COc1ccc(-c2cn3cc(C)ccc3n2)cc1Br | 82.2% | 77.3%
72 | CC1(C)Cc2c(sc(NC(=O)COc3cccc4ccccc34)c2C#N)C(C)(C)N1 | 85.3% | 94.1%

Row | SMILES | activity [1] | activity [2]
73 | O=C(N/N=C/c1cccs1)c1ccc2c(c1)OCO2 | 71.7% | 66%
74 | C=CCNc1nc(NCc2ccc(NC(C)=O)cc2)c2sc(-c3ccccc3)cc2n1 | 46.1% | 43.1%
75 | Cn1c(=N)n(CC(=O)c2ccc(F)cc2)c2ccccc21 | 75.8% | 67.5%
76 | OCC1OC(n2cnc3c(SCc4ccccc4)ncnc32)C(O)C1O (configuration not stated) | 59.9% | 67.1%
77 | Cc1cccc(/C(N)=N/OC(=O)c2cccc3ccccc23)c1 | 89.5% | 71%
78 | COc1ccc(Cn2c(SCc3ccc(C)cc3)nc3cc(OC)c(OC)cc3c2=N)cc1Cl | 99% | 99.3%
79 | Cc1ccc2nc(NC(=O)c3ccccc3F)sc2c1 | 67.5% | 64%
80 | CN(NC(=O)C(C)(C)C)c1nc(-c2ccccc2)nnc1C(F)(F)F | 43.9% | 55.6%
81 | CSc1ncccc1C(=O)OCC(=O)c1cc(C)n(CC2CCCO2)c1C (configuration not stated) | 44% | 23.6%
82 | Cn1sc(NC(=O)c2ccc(Cl)cc2)nc1=O | 68.4% | 67%
83 | CCOCc1nc(N)nc(N)c1-c1cccc(Cl)c1 | 46.8% | 61.9%
84 | CSCCC(NC(=O)c1ccc(Cl)c([N+](=O)[O-])c1)C(=O)N1CCN(C/C=C/c2ccccc2)CC1 (configuration not stated) | 36.3% | 24.4%
85 | CC1CCCN(c2ncnc3c2cnn3-c2ccccc2)C1 (configuration not stated) | 86.1% | 85.1%
86 | Cc1ccc(N=Cc2c(C)[nH]n(-c3nc4ccccc4[nH]3)c2=O)cc1 | 88.6% | 88.8%
87 | Cc1ccc(-c2nc3cc(N)ccc3o2)c(C)c1 | 61% | 49.5%
88 | COc1ccc(/C=N/Nc2cc(OC)ncn2)cc1 | 53.9% | 40.8%
89 | COc1ccc(/C=N/OC(=O)Nc2ccccc2OC)cc1 | 56.9% | 63.3%
90 | Cc1ccc(/C=N/NC(=O)c2nn(C)cc2Cl)cc1 | 62.2% | 36%
91 | CC(C)C[C@H](NC(=O)c1nc[nH]c1C(=O)N[C@@H](CC(C)C)C(=O)OC(C)(C)C)C(=O)OC(C)(C)C | 72.4% | 63.2%
92 | COc1ccc2nc(Cl)c(/C=N/Nc3ccccn3)cc2c1 | 64.5% | 59.5%
93 | Cc1ccc(Cn2ncc(Cl)c(Cl)c2=O)cc1 | 97.2% | 99.3%
94 | COc1ccccc1NC(CC(=O)c1ccccc1)C(=O)OCC(=O)c1ccc(Br)cc1 (configuration not stated) | 65.4% | 57.2%
95 | O=C(Nc1ccc2c(c1)OCO2)c1ccc(Cl)cc1Cl | 72.1% | 67.6%
96 | CC(O)CC(=O)OC[C@]12CC[C@H]3[C@@](C)(CC[C@H]4C(C)(C)CCC[C@]34C)[C@@H]1CC(C1=CC(=O)OC1O)O2 (some centres not stated) | 87.1% | 93%
